# CYP2C19 inhib: inhibitors of human CYP2C19 | inhibition, % at 5 µM | P33261 | hit rate 21% among 96,000 | AID 778 | CYP2C19 Supersomes, luciferin-H EGE luminescence, 30 min;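 active means CYP2C19 inhibition above a set limit at 5 µM in the primary screen, cut at about 50% in these data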;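 further: plate controls were negative control wells for no effect and 2.5 mM tranylcypromine positive control for full effect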
# EphB4 antag: antagonists of human EphB4-ephrin-B2 interaction; P54760; EphB4 LBD / TNYL-RAW-Alexa532 peptide, fluorescence polarization; inhibition, % at 7 µM; hit rate 0.15% among 97,000;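 active means inhibition above the screen-wide mean inhibition plus 3 SD, cut at about 15% in these data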;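 further: 0% = DMSO wells and 100% = excess unlabeled TNYL-RAW peptide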
# CYP2C9 inhib: blocks human cytochrome P450 2C9. P11712. hit rate 20% among 96,000. inhibition, % at 5 µM. AID 777. CYP2C9 Supersomes, luciferin-H conversion, luminescence;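 active means blocking of liver enzyme CYP2C9 beyond about 50% at 5 µM, limit read from the data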
# Target sequence (P11712 whole entry, looked up): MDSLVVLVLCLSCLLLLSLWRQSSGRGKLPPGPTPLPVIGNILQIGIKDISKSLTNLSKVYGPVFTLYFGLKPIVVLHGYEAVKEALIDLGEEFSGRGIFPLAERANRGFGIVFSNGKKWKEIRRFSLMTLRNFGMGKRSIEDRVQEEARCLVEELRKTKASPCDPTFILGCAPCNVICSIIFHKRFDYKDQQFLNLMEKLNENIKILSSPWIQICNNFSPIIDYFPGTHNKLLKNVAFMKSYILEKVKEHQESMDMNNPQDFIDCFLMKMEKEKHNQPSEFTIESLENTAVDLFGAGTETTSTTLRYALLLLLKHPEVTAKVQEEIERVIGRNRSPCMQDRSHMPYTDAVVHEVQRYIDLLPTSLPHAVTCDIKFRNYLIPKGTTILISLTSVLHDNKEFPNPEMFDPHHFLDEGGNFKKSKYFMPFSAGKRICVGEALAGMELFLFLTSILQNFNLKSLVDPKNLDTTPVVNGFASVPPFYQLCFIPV
# CYP2C19 activ: cytochrome P450 2C19 (human) activation | 96,000 tested, under 10 active | activation factor at 5 µM | P33261 | recombinant CYP2C19, luciferin-H EGE luminescence; hits give high values; 0 = fully inhibited enzyme, 1 = untreated enzyme;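 active means activation factor of at least 2 at 5 µM in the primary screen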;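 further: 0 = wells with 2.5 mM tranylcypromine and 1 = vehicle-only wells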
# CYP2C9 activ: increases human cytochrome P450 2C9 activity. recombinant CYP2C9, luciferin-H conversion, luminescence; hits give high values; factor 1 = untreated enzyme, 0 = blocked. hit rate 1.4% among 96,000. activation factor at 5 µM. P11712;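 active means activation factor of 2 or more for CYP2C9 at a 5 µM dose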;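 further: 0 = sulfaphenazole-blocked wells and 1 = vehicle-only wells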
# * hit, by the source's call; / = no result given. An excerpt weighted towards active compounds, which were near 27% of everything screened.
SMILES,CYP2C19 inhib,EphB4 antag,CYP2C9 inhib,CYP2C19 activ,CYP2C9 activ
COc1ccc(NC(=O)c2cc(-c3cccnc3)nc3c(C)c(C)ccc23)c(OC)c1,79.7*,-7.5,85.8*,0.2,0.1
COCCCNC(=O)CN(c1cc(OC)ccc1OC)S(=O)(=O)c1ccccc1,56.1*,4.3,59.3*,0.4,0.4
Cc1occc1C(=O)NCc1ccccc1F,45.2,6.1,50.6*,0.5,0.5
CC(C)(Oc1ccc(Cl)cc1)C(=O)Nc1cccnc1,52.1*,4.4,25.4,0.5,0.7
Cc1ccccc1NC(=O)NCCCN1CCN(c2ccccc2)CC1,8.5,5.6,38.8,0.9,0.6
CCOC(=O)/C(C#N)=C/c1ccc(OCC(=O)Nc2ccc(OC)cc2)c(OC)c1,48.9,-2.1,59.4*,0.5,0.4
COC(=O)C1=C(C)OC(N)=C(C#N)C1C1CCCCC1 (stereo not given),77.7*,5.3,53.6*,0.2,0.5
Cc1ccc(NC(=O)CSc2nc3ccccc3c(=O)n2CCCC(=O)N2CCCC2)cc1,54.8*,1.3,43.5,0.5,0.6
Cc1cccc(C)c1N(CC(=O)NN=C1CCCCCC1)S(C)(=O)=O,21.5,4.1,17.1,0.8,0.8
O=C(Cn1c(=O)n(Cc2ccco2)c(=O)c2c3c(sc21)CCCCC3)Nc1ccccc1,3.2,-1.2,42.8,1,0.6
Cc1nn2c(-c3ccc(Cl)cc3Cl)nnc2s1,51.7*,0.5,12.6,0.5,0.9
CCS(=O)(=O)N1CCN(C2CCC(c3ccccc3)CC2)CC1 (stereo not given),13.1,-1.7,26.9,0.9,0.7
CCc1c(C)[nH]n(CCC#N)c1=O,1.1,-10.7,-14.7,1,1.1
O=C(Nc1ccc(C(F)(F)F)cc1)C1CC(=O)N(c2ccc3c(c2)OCCO3)C1 (stereo not given),1.4,7.9,18.8,1,0.8
CC(C)Cc1cc(C(=O)Nc2cc(Cl)ccc2Cl)no1,-28.3,-10.8,-162.0,1.3,2.6*
CCOC(=O)CNC(=O)CSc1nnc(-c2ccco2)n1Cc1ccco1,12.8,4.6,6.1,0.9,0.9
CCCn1c(=O)c2ccccc2n2c(SCc3nc4ccccc4s3)nnc12,90.5*,-1.1,72.5*,0.1,0.3
COC(=O)c1cc(C(=O)c2cccc(Cl)c2Cl)cn1C,90.2*,-0.1,-96.1,0.1,2*
COc1ccc(S(=O)(=O)NCCc2c(C)nn(C)c2Oc2ccccc2)cc1,87.4*,-4.7,47.7,0.1,0.5
Cc1ccc(C(=O)c2cn[nH]c2-c2ccccc2O)cc1,89.2*,3.5,44.1,0.1,0.6
COc1ccc(CCn2c(C)cc(C(=O)CSc3nnnn3-c3ccccc3)c2C)cc1OC,42.0,10.7,-114.6,0.6,2.1*
O=C(Nc1ccccc1)c1ccccc1OCC(O)CN1C(=O)c2ccccc2S1(=O)=O (stereo not given),63.4*,1.1,76.3*,0.4,0.2
COC(=O)/C=C/C(=O)Nc1cccnc1,-7.0,-5.5,-1.1,1.1,1
Cn1c(=O)c2c(nc(SCc3cccnc3)n2Cc2ccc(F)cc2)n(C)c1=O,25.5,-5.7,40.9,0.7,0.6
CCSc1nnc(NC(=O)C(C)(C(F)(F)F)C(F)(F)F)s1,-6.0,-2.8,75.2*,1.1,0.2
SMILES,CYP2C19 inhib,EphB4 antag,CYP2C9 inhib,CYP2C19 activ,CYP2C9 activ
N#Cc1nc(-c2ccco2)oc1NCCc1ccccc1,95.6*,0.2,75.2*,0,0.2
O=C(N/N=C/c1ccc(OCc2ccccc2)cc1)c1cccs1,34.4,10.9,39.9,0.7,0.6
O=C1CC(c2ccc(S(=O)(=O)NC3CC3)cc2)CN1 (stereo not given),-15.2,-5.4,8.8,1.2,0.9
CCCCCn1c(C(Cc2ccccc2)NC(=O)COC)nc2ccccc21 (stereo not given),63.4*,8.5,42.0,0.4,0.6
CCOCC(=O)Nc1nnc(Cc2ccc(OC)cc2)s1,/,3.6,/,/,/
COc1cccc(N2C(=O)CC(Nc3ccc(N4CCOCC4)cc3)C2=O)c1 (stereo not given),-2.2,3.6,-4.1,1,1
COc1ccc(Cl)cc1NC(=O)c1nc2nc(C)cc(C(F)F)n2n1,-17.8,-7.6,-263.0,1.2,3.6*
O=C(Nc1ccc(N2CCOCC2)cc1)C1CCCCC1,-16.1,6.5,13.1,1.2,0.9
Cc1nc2ncnn2c(C)c1Cc1ccc(Cl)cc1,95.3*,3.6,73.2*,0,0.3
O=C(CSc1nnc(Cc2cccs2)n1Cc1ccco1)Nc1cc(Cl)cc(Cl)c1,25.4,-3.6,47.9,0.7,0.5
CCN(CC)S(=O)(=O)c1ccc(NC(=O)Cn2cnc3ccccc3c2=O)cc1,44.2,6.5,67.2*,0.6,0.3
Cc1cc(C)cc(OCC(=O)Nc2ccccc2N2CCCCC2)c1,-1.0,-2.4,39.1,1,0.6
CCOc1cc(N2CCOCC2)c(OCC)cc1NC(=O)COC(=O)c1cc(C)oc1C,23.6,9.7,17.2,0.8,0.8
Cc1nn(C(C)c2n[nH]c(=S)n2-c2ccc(F)cc2)c(C)c1[N+](=O)[O-] (stereo not given),/,-1.9,/,/,/
COC(=O)CCC(=O)c1oc2ccccc2c1N,84.0*,-4.0,34.9,0.2,0.7
COc1ccc(CNc2nc3nc(C)c(Cl)c(C)n3n2)cc1OC,/,-5.7,/,/,/
CC(=O)N1CN(CCCn2ccnc2)Cc2c1sc1c2CCCC1,94.2*,-12.4,95.6*,0.1,0
Nc1c(C(=O)NCc2ccc3c(c2)OCO3)c2nc3ccccc3nc2n1CCCN1CCOCC1,69.4*,-4.9,44.4,0.3,0.6
Cc1cccc(NC(=O)c2cc(NC(=O)c3ccco3)ccc2N2CCCCC2)c1,6.2,3.9,18.1,0.9,0.8
Cc1nn(C)c(Oc2ccccc2)c1CCNS(=O)(=O)c1ccc(Cl)cc1,96.8*,7.5,79.9*,0,0.2
C=CCn1c(SCc2c(C)noc2C)nc2ccccc2c1=O,95.1*,1.1,96.8*,0,0
Cc1ccc(CN=C2Nc3ccccc3CS2)cc1,70.9*,-6.6,34.9,0.3,0.7
OC(CNCc1ccc(F)cc1)(c1ccccc1)c1ccc(F)cc1 (stereo not given),33.1,3.8,15.5,0.7,0.8

# Source: PubChem
